Screens deposited in PubChem by several laboratories.
ADAM17 inh: ADAM17 inhibitors, primary screen, biochemical, QFRET. inhibition, % at 6.95 µM. AID 720648, 2013. Disintegrin and metalloproteinase domain-containing protein 17 (Homo sapiens), P78536. recombinant ADAM17, EDANS/DABCYL FRET peptide cleavage. hit rate 0.83% among 370,000;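 active = inhibition above the mean of compounds lying between control limits plus 3 SD, set per campaign, cut at about 8.5% in these data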
ADAM10 inh: human ADAM10 inhibitors, primary screen, biochemical, QFRET, HTS; Disintegrin and metalloproteinase domain-containing protein 10 (Homo sapiens), O14672; recombinant ADAM10, EDANS/DABCYL FRET peptide cleavage, 3 h; inhibition, % at 7 µM; hit rate 0.62% among 370,000;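 active = inhibition above a per-campaign cutoff equal to the mean of compounds falling between control-based bounds plus 3 SD, cut at about 20% in these data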
Target sequence (O14672 214-748 limits assumed): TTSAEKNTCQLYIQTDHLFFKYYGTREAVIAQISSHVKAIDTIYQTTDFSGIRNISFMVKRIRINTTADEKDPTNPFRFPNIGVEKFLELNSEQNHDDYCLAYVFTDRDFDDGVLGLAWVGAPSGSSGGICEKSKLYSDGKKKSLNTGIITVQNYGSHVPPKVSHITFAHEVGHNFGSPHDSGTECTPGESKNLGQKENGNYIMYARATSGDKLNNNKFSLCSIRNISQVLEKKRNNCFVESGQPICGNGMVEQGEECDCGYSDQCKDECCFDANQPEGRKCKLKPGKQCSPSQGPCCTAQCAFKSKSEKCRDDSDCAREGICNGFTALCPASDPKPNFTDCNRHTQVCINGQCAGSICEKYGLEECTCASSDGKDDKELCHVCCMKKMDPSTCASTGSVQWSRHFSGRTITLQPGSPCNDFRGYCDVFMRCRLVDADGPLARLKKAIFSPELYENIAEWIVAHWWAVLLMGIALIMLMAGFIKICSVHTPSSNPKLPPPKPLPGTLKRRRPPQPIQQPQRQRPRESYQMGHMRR
GC-A act: GC-A stimulated cGMP production enhancers – HEK293 GC-A cells, cGMP TR-FRET, EC30 ANP, primary screen; 0% at EC30 ANP, 100% saturating ANP; hit rate 0.14% among 370,000; Atrial natriuretic peptide receptor 1 (Homo sapiens), P16066; activation, % at 10 µM; in the data active = activation above about 40%
GC-B act: human GC-B receptor activators, primary screen, HEK293 GC-B cells, cGMP TR-FRET, EC30 CNP | 0% at EC30 CNP, 100% saturating CNP | activation, % at 10 µM | hit rate 0.11% among 370,000 | AID 1920062, 2024;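 active = activation at 10 µM reaching about 35% in either raw or pattern-adjusted values, limit read from the data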
Of the large screens only hits and unclear results are named; the others gave an inactive call. This is a sample that favours compounds with a hit; in the whole collection about 1.3% have one here.

COc1ccc(N(C)S(=O)(=O)c2cccc(C(=O)N3CCN(c4cccc(C)c4C)CC3)c2)cc1	none
COc1ccc(NC(=O)c2cc(-c3cc(F)ccc3OC)n[nH]2)c(C)c1	GC-A act 55, GC-B act 71
COc1ccc(NC(=O)c2cc(-c3cc(F)ccc3OCC3CCCO3)n[nH]2)c(C)c1 (centres undefined)	GC-A act 60, GC-B act 79
Cc1cc(Br)c(NC(=O)COC(=O)CSc2nnc(-c3ccc(Cl)cc3)o2)c(Br)c1	GC-A act 60
Cn1cnc([N+](=O)[O-])c1Sc1nc(N)nc2c1ncn2Cc1ccccc1	GC-B act 44
Cc1cccc(-c2nnc(SCC(=O)Nc3cccc4ccccc34)n2Cc2ccco2)c1	none
CCOC(=O)c1cnc2ccc(C(=O)OC)cc2c1NCCc1ccc(OC)c(OC)c1	GC-B act 36
COc1ccc(NC(=O)c2cc(-c3cc(Cl)ccc3OC)n[nH]2)cc1OC	GC-A act 45, GC-B act 53
CCOc1ccccc1NC(=O)COC(=O)C(CC(C)C)N1C(=O)C2CC=CCC2C1=O (centres undefined)	none
O=[N+]([O-])C1=CC=C2C(=NC3(CCCCC3)N2O)C1=NCCc1ccccc1	none
CN(C(=O)c1ccc(NC(=O)Cc2ccc(NC(=O)C3CCCN(C(=O)c4ccccc4)C3)cc2)cc1)C1CCCC1 (centres undefined)	none
COc1ccc(N=C2S/C(=C\c3ccc(OCC(=O)O)cc3)C(=O)N2CCc2c[nH]c3ccccc23)cc1	ADAM17 inh 9.2
O=C(CN1C(=O)C(=O)N(C2CCCC2)C1=O)Nc1ccc(OC(F)F)cc1	none
CC(C(=O)Nc1ccc(C#N)cc1)N(C)CC(=O)N(C)c1c(N)n(Cc2ccccc2)c(=O)[nH]c1=O (centres undefined)	none
CCOc1ccc(-n2cc(C(=O)Nc3cccc(C)n3)c3cc(OC)c(OC)cc3c2=O)cc1	GC-B act 36
Cc1cccc(C)c1-n1c(SCC(=O)NCc2ccco2)nc2ccccc2c1=O	none
COc1ccc(N2CCN(c3oc(COc4ccccc4)nc3C#N)CC2)cc1	none
O=S1(=O)CC2c3ccccc3CN2CN1C1CCCC1 (centres undefined)	none
CC[C@]12c3[nH]c4ccc(Cl)cc4c3CCN1C(=O)[C@@H](CC(=O)NCC13CC4CC(CC(C4)C1)C3)C[C@@H]2C(=O)N1CCN(C(=O)c2ccco2)CC1	ADAM10 inh 35
Cc1c(N=C2N=C(NC(=O)NC(C)(C)C)c3ccccc32)c(=O)n(-c2ccccc2)n1C	GC-A act 84
O=S1(=O)c2ccc(N3CCCC3)cc2Oc2ccccc2CN1Cc1cn(Cc2cccc(F)c2)nn1	none
C=CC[C@@H](Cc1ccc(F)cc1)C(=O)OC[C@H]1CCCN1C(=O)[C@@H](CC=C)CC(=O)N(CCO)Cc1ccccc1	none
CSCC[C@H](NC(=O)N1CCn2c1nc1ccccc12)C(=O)NCc1ccco1	none
O=C(COC(=O)c1cccc(S(=O)(=O)N2CCCC2)c1)Nc1ccc(Cl)cc1	GC-B act 97
CCCCCN(C(=O)CCC(=O)OCC(=O)NCCc1ccccc1)c1c(N)n(CCCC)c(=O)[nH]c1=O	none
Cc1ccc(Cn2cc(CN(C)S(=O)(=O)c3ccccc3Br)nn2)cc1	none
COc1cc(/C(C)=N/NC(=S)NC(C)C)cc(OC)c1OC	GC-B act 39
CCCCCNC(=O)C(c1cc2ccccc2o1)n1c(=O)c(-c2ccccc2)nc2ccccc21 (centres undefined)	none
Cc1cc(C(=O)N[C@H](c2ccccc2)[C@@]2(C)C[C@@H]2[C@@H](C)C(=O)Nc2ccc3ccccc3c2)n(C)n1	ADAM17 inh 13, ADAM10 inh 28
CCCCOC(=O)CSc1nnc(-c2ccc(Cl)cc2Cl)o1	GC-A act 67
O=C(O)COc1ccc(/C=C2\SC(=Nc3ccccc3)N(c3ccccc3)C2=O)cc1	none
O=C(NC(c1ccc(Cl)cc1)c1c(O)ccc2ccccc12)c1ccccc1 (centres undefined)	none
CC(=O)c1ccc(N2CCN(C(=O)CCCn3c(=S)[nH]c4cc5c(cc4c3=O)OCO5)CC2)cc1	ADAM10 inh 25
Oc1ccc(Cl)cc1-c1cc(-c2ccccc2)n[nH]1	ADAM10 inh 23
Oc1ccc(C=Nc2ccccc2-c2nc3ccccc3[nH]2)cc1	GC-B act 45
Cc1c(N=C2N=C(NC(=O)c3cccs3)c3ccccc32)c(=O)n(-c2ccccc2)n1C	GC-A act 80
CC1(C)OC(=O)C(=Cc2ccc(-c3ccc(S(N)(=O)=O)cc3)o2)C(=O)O1	GC-A act 40
CCN1CCN(c2oc(COc3ccc(Cl)cc3)nc2C#N)CC1	none
CCOc1ccc(NC(=S)N(CCOC)C(C)c2cccnc2)cc1 (centres undefined)	none
O=C1C(Cl)=C(Nc2ccccc2O)C(=O)N1CCc1ccccc1	ADAM17 inh 16, ADAM10 inh 33
Cc1csc(NC(=O)CSc2nc(C)nc3c2c(=O)n(C)c(=O)n3C)n1	GC-B act 37
O=C1CCCCC1CCS(=O)(=O)NCc1ccccc1 (centres undefined)	none
COCOCCn1cc(CN2CCS(=O)(=O)N(Cc3ccc(-c4ccc(Cl)cc4)cc3)C(C)C2=O)nn1 (centres undefined)	GC-A act 49
O=C1NN(c2ccccc2)C(=O)/C1=C\c1cccc(OC(=O)c2cccs2)c1	GC-A act 41
O=[N+]([O-])c1ccc(O)c(P(=O)(c2ccccc2)c2ccccc2)c1	none
CCCCC[C@H](C)N1C[C@H](COCc2ccccc2)Oc2cc(N3CCC[C@@H]3CO)ccc2S1(=O)=O	none
Cc1c(N=C2C=CC(=O)c3ccccc32)c(=O)n(-c2ccccc2)n1C	GC-A act 73
Cc1ccc(N=Nc2ccc(O)c(P(=O)(c3ccccc3)c3ccccc3)c2)cc1	GC-A act 50
Cn1c(=O)n(Cc2ccccc2)c(=O)c2c1nc(NCC1CCCO1)n2Cc1ccccc1 (centres undefined)	GC-A act 49, GC-B act 57
CCC(=O)N1CC2(CC(c3cccc(NC(=O)CC(c4ccccc4)c4ccccc4)c3)=NO2)C[C@H]1C(N)=O (some centres undefined)	none
C[C@@H]1CN([C@@H](C)CO)C(=O)c2c(c3ccccc3n2C)-c2ccccc2CO[C@H]1CN(C)C(=O)[C@H](Cc1ccccc1)N(C)C	none
Cc1cc(C)cc(NC(=O)CSc2nnc(-c3ccncc3)o2)c1	none
COc1cccc(CN(C(=O)c2ccccc2Cl)C2CCS(=O)(=O)C2)c1 (centres undefined)	none
Cn1c(=O)[nH]c(=O)c2c1nc(NC1CCCC1)n2Cc1ccccc1	GC-A act 44
O=C(NCCOc1ccccc1F)c1cc(F)c(F)cc1Cl	none
Cc1ccc(N2C(=O)c3cccc([N+](=O)[O-])c3C2=O)cc1C	GC-A act 72
Cc1cccc(C)c1N1C(=O)c2cccc([N+](=O)[O-])c2C1=O	none
CCc1cc(-c2nnn(-c3cc(C(C)C)ccc3C)c2CC)ccc1-c1cn(CCc2c[nH]c3ccccc23)nn1	none
COc1ccc(Cl)cc1-c1cc(C(=O)NCc2ccc(F)cc2)[nH]n1	GC-A act 43
Nc1cc(=O)[nH]c(SCC(=O)Nc2ccc(N3CCCCC3)cc2)n1	none
